JMJD2A Tudor inh: inhibitors of human JMJD2A Tudor domain | O75164 | AlphaScreen JMJD2A-Tudor / H3K4me3 peptide binding | Potency, µM (doses to about 114 µM), for inactives: at the top dose activity change, negative = inhibition, usual class: inhibitors | 390,000 compounds, 4.4% hits | AID 504339; further: on the % scale 0 is the no-effect control and ±100 the full control effect; nearly all actives have a fitted effect of over 50% in size
L3MBTL1 block: L3MBTL1 (human) inhibition; AID 485360; Potency, µM (doses to about 57.1 µM), inactives show at the highest dose activity, negative = inhibition, actives largely listed as inhibitors; AlphaScreen L3MBTL1–H3K9me1 peptide binding; 230,000 compounds, 0.66% hits; further: on the % scale 0 is the no-effect control and ±100 the full control effect; nearly all actives have a fitted effect of over 60% in size
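Read-out is AlphaScreen signal from streptavidin donor and nickel chelate acceptor beads (10 ug/mL final each) bridging L3MBTL1 (50 nM) and biotinylated K9-monomethylated H3(1-15) peptide (75 nM), after 30 min compound exposure at room temperature.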
G9a inh: inhibitors of human histone lysine methyltransferase G9a; Q96KQ7; G9a H3K9 monomethylation, AlphaScreen, 2 h; Potency, µM (top dose mostly 102 µM), inactives show top-dose activity, negative = inhibition, most hits filed as inhibitors; 350,000 compounds, 8.8% hits; AID 504332; further: on the % scale 0 is the no-effect control and ±100 the full control effect; nearly all actives have a fitted effect of over 75% in size
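Compounds were preincubated with 20 nM G9a for 15 min, after which biotinylated H3K9 peptide (500 nM) and SAM (20 uM) started a 2 h room-temperature reaction. Monomethylated product was quantified by antibody-based AlphaScreen chemiluminescence.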
Sfp PPTase inh: blocks B. subtilis Sfp PPTase activity. Biochemical Sfp PPTase activity, qHTS. Potency, µM, without a hit: largest response in the series, negative = inhibition, most hits filed as inhibitors. 310,000 compounds, 3.5% hits;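 further: the enzyme is Sfp with the accession as filed and its product quenches rhodamine fluorescence; 0% = enzyme reaction without inhibitor and -100% = no enzyme wells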
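Reaction rates are the 30-min fluorescence difference (ex 525, em 598 nm) in wells containing 15 nM Sfp, 5 uM rhodamine-CoA and 12.5 uM BHQ-2-YbbR at pH 7.6 with 10 mM MgCl2.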
BAZ2B block: inhibitors of human BAZ2B bromodomain; Q9UIF8; AlphaScreen BAZ2B-H3K14Ac peptide displacement; Potency, µM (series often up to 114 µM), without a hit: top-dose activity change, negative = inhibition, hits mostly inhibitors; 360,000 compounds, 4.4% hits; further: on the % scale 0 is the no-effect control and ±100 the full control effect; nearly all actives have a fitted effect of over 60% in size
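Inhibition is scored as reduced AlphaScreen emission. The BAZ2B/b-H3(5-23)K14Ac complex (50 nM each) in PBS pH 7.4, 0.01% Tween-20 meets compound (up to 110 uM) for 30 min at RT before bead addition.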
HP1b binding inh: inhibitors of HP1-beta chromodomain binding to methylated histone tails; P83916; Potency, µM (titrated, usually from 114 µM), for the others: top-dose activity change, negative = inhibition, most hits filed as inhibitors; 390,000 compounds, 0.56% hits; AlphaScreen HP1-beta / biotin-H3K9me3 peptide binding; further: nearly all actives have a fitted effect of over 70% in size
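Compound inhibition of the preformed complex between 50 nM HP1-beta and 50 nM biotinylated H3K9me3 peptide was read by AlphaScreen. Buffer was PBS pH 7.4 with 0.01% Tween-20. Incubations ran 30 min at room temperature, with 10 ug/mL donor/acceptor beads.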
An asterisk follows results filed as active; ? = inconclusive; nt = not tested or not shown; [ ] = another dose, or the depositor's remark. This is a sample that favours compounds with a hit; in the whole collection about 12% have one here. The call rests on the fitted dose curve; in most records, active means well fitted curve in the direction sought with a large enough effect; inconclusive means small, poorly fitted or top-dose-only effect, or another doubt; inactive means no such curve, though single readings can be large; an effect the other way counts as inactive or inconclusive. Potency means the concentration at half of the fitted maximal effect.

SMILES	JMJD2A Tudor inh	L3MBTL1 block	G9a inh	Sfp PPTase inh	BAZ2B block	HP1b binding inh
COc1cc(NC(=O)CC2C(=O)N(c3ccc(Cl)cc3)C(=O)N2Cc2cccs2)cc(OC)c1 (stereo not given)	6%	nt	4%[59 µM]	nt	-11%	28%
Cc1cccc(CCNC(=O)c2cc3c(=O)n(C)c4ccccc4c3n2C)c1	0%	nt	7%[59 µM]	nt	-9%	27%
O=c1cnc2cnc(Oc3ccccc3)nc2n1C[C@H]1CCCO1	nt	nt	11%[12.7 µM]	1%	nt	nt
O=C(CSc1oc(-c2ccco2)nc1S(=O)(=O)c1ccc(Cl)cc1)NCC1CCCO1 (stereo not given)	?	nt	45µM*	-16%	-1%	2%
COc1ccc(-n2c(C)c3c(OC)cccc(=O)c3c2C)cc1	-33%	2%	?	-18%	?	-15%
COc1ccccc1OCc1ccc(C(=O)Nc2ccc(C)c(C)c2)o1	-20%	nt	-36%[59 µM]	nt	-16%	65%
Cc1oncc1C(=O)NC(C)C	6%	nt	45µM*	25%	4%	38%
CC1(C)C2CCC(C2)C1(C)NC(=O)CN1CCOCC1 (stereo not given)	32µM*	0%	10µM*	-11%	50µM*	?
CC(=O)C1=C(O)C(=O)N(c2ccccn2)C1c1cccc(F)c1 (stereo not given)	-11%	nt	45µM*	-14%	?	29%
COc1ccc(OC)c2c(=S)c3ccccc3[nH]c12	nt	nt	nt	56µM*	nt	nt
Nc1nc(=S)c2n[nH]nc2[nH]1	18µM*	nt	nt	nt	nt	46%
Cc1cc(C)cc(NC(=O)CCn2cnc3ccccc3c2=O)c1	-19%	nt	-10%[59 µM]	nt	-3%	7%[57 µM]
Clc1ccc(CN2CCc3nc(Nc4ccc5c(c4)OCCO5)ncc3C2)cc1	28µM*	nt	-29%[12.7 µM]	nt	18µM*	-22%
COc1ccc(C(=O)Nc2cccc(OCc3cc(=O)n4c5c(sc4n3)CCCC5)c2)cc1OC	-3%	nt	10%[59 µM]	nt	-9%	33%
O=C(Nc1nnc(-c2ccc(F)cc2)o1)c1ccco1	79µM*	nt	27%[12.7 µM]	10%	50µM*	47%
COc1cc(-c2noc(-c3cccc(Cl)c3)n2)cc(OC)c1OC	2%	-9%[11.4 µM]	27%[59 µM]	-9%	33%	31%
Nc1ccc(S(=O)(=O)Nc2ccc(C(=O)c3ccccc3)cc2)cc1	-19%	1%	nt	0%	-11%	19%
Cc1cccc(-c2nc3scc(CCNS(=O)(=O)c4ccc5c(c4)OCCO5)n3n2)c1	-4%	nt	-21%[59 µM]	nt	-2%	31%
COc1cccc(Nc2nc3ccccc3nc2NS(=O)(=O)c2cccs2)c1	89µM*	5%	2%[12.7 µM]	19%	-1%	33%
COc1ccc(N2CCN(c3oc(/C=C/c4ccccc4OC)nc3C#N)CC2)cc1	?	nt	?	nt	3.2µM*	?
COc1ccccc1CNC(=O)Cc1c(C)c2c(cc(C)c3c(C)c(C)oc32)oc1=O	-9%	nt	-5%[59 µM]	nt	-13%	34%
C/C(=C\c1ccccc1)CN1CCN(c2ccccc2F)CC1	5µM*	nt	?	?	-38%	?
C=C(C)C(O)CC/C(C)=C/Cc1c(O)ccc(C(=O)/C=C/c2ccc(O)cc2)c1O (stereo not given)	?	-16%	nt	nt	nt	-27%
CCOC(=O)C1CCCN(Cc2ccc(OC)cc2OC)C1 (stereo not given)	1.3µM*	8%	-21%[59 µM]	-10%	-32%	?
COC(=O)C1=C(C)N(CCc2ccc(OC)c(OC)c2)C(=O)/C1=C\N(C)C	-6%	nt	45µM*	-23%	-3%	46%
SMILES	JMJD2A Tudor inh	L3MBTL1 block	G9a inh	Sfp PPTase inh	BAZ2B block	HP1b binding inh
COc1ccc(NC(=O)N2CCN3CCCCC3C2)cc1OC (stereo not given)	-3%	nt	-33%[59 µM]	nt	-7%	21%
O=C1c2cccc3cccc(c23)C(=O)N1CC1CCN(CC(O)COCc2ccc3c(c2)OCO3)CC1 (stereo not given)	?	4µM*	-13%[59 µM]	3%	-14%	-27%
Cc1ccccc1C(=O)n1nc(-c2ccco2)nc1NCc1cccs1	-19%	nt	?	nt	-6%	-22%
COc1ccc(Nc2nc(N)nc(CSC(=S)N3CCCCC3)n2)cc1	?	-6%	?	7%	71µM*	-16%
Cc1ccc(/C(O)=C2\C(=O)C(=O)N(C)C2c2ccccc2[N+](=O)[O-])cc1 (stereo not given)	-16%	-6%[2.29 µM]	2%[0.501 µM]	-13%	0%	14%
C=CCSc1nc2sc(C)c(C)c2c(=O)n1CC=C	58%	25%	5.6µM*	50µM*	97%	187%
Oc1c(Cl)cc(Cl)cc1/C=N/c1nc(-c2ccc(Cl)cc2)cs1	?	-7%	?	23%	-26%	-6%
CCOc1ccc(OCC)c(NC(=O)C2C3C=CC(O3)C2C(=O)NCc2ccco2)c1 (stereo not given)	?	-6%	50µM*	-2%	?	-14%
Cc1ccc(OCCCCn2c(CCNC(=O)C3CCCCC3)nc3ccccc32)cc1	1%[57.1 µM]	nt	nt	nt	nt	12%[57 µM]
CCC(CC)c1nn2c(=O)cc(COc3ccc(NC(=O)c4cccc(Cl)c4)cc3)nc2s1	-9%	nt	-31%[59 µM]	nt	-2%	30%
Nc1cc(=O)[nH]c(SCC(=O)Nc2nc3ccc([N+](=O)[O-])cc3s2)n1	nt	-16%	40µM*	-18%	?	nt
O=C1CCc2cc(S(=O)(=O)Nc3cccc4ccccc34)ccc2N1	-25%	nt	nt	nt	nt	nt
CC(C)(C)NCc1cc2ccccc2[nH]c1=O	4%	nt	8%	13%	4%	33%
O=[N+]([O-])c1cc(Cl)c2cccnc2c1O	20µM*	32µM*	35µM*	5%	18µM*	?
C=CC[n+]1c(/C=C/c2ccc(OC(C)=O)c(OC)c2)ccc2ccccc21	2%	nt	79µM*	6%	-7%	39%
CCC(c1ccc(O)c(O)c1)C(CC)c1ccc(O)c(O)c1 (stereo not given)	79µM*	nt	nt	nt	nt	?
Cc1cccc(-c2ccc(NC(=O)C3CCN(CC4CC4)CC3)cc2)c1	-27%	-2%	nt	1%	-5%	22%
CC1CCN(C(=O)Cn2c(-c3cccs3)cc3cc(Cl)ccc32)CC1	7%	nt	-3%[59 µM]	nt	4%	64%

Source: PubChem (National Center for Advancing Translational Sciences (NCATS))
